Data published in the supplement of paper PMC9897528.

What follows are compounds tested on Scedosporium aurantiacum CBS 136046 (assay: growth inhibition relative to DMSO control (OD600); higher = more antifungal activity, active = 80 or more; extreme values may be limits of the assay). Details: 5 µM; 72 h; 37 °C.
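Note: conidia screened in RPMI 1640 medium under 5% CO2, growth read by spectrophotometer, medium with 0.5% DMSO serving as the untreated reference.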

Growth inhibition, inactive:
CCc1cc(CCCOc2c(C)cc(-c3noc(C(F)(F)F)n3)cc2C)on1 7.39%, Oc1cccc(C(Nc2nccs2)c2ccc3cccnc3c2O)c1 (stereo not drawn) 5.56%, CN(C/C=C/C#CC(C)(C)C)Cc1cccc2ccccc12 23.6%, FC(F)(F)c1cc(C(F)(F)F)c2ccc3nc(-c4nnco4)cn3c2n1 4.29%, COc1ccc(CNC(=O)C(NS(=O)(=O)c2ccc3nc(C)sc3c2)C(C)C)cc1 (stereo not drawn) 26.3%, C[C@@H](c1nc(-c2ccc(C#N)cc2)cs1)[C@](O)(Cn1cncn1)c1ccc(F)cc1F 60.6%, COc1ccc(COc2cc3oc(=O)c4cc(C(C)O)ccc4c3cc2OC)cc1 (stereo not drawn) 2.35%, O=c1[nH]c(=O)n(Cc2cccc(Oc3ccccc3)c2)cc1Nc1ccccc1 12.7%, Cc1ccn2c(C(=O)NCc3ccccc3)c(C)nc2c1 34%, CCOc1noc2cc(OCCC3CCN(c4ccc(C)nn4)CC3)ccc12 37.3%, COc1cc(Cc2cnc(N)nc2N)c2c(c1OC)OC(C1CC1)C=C2 (stereo not drawn) 2.07%, CCCCc1ccc(-c2nc(C)c(C(=O)OC)s2)cc1 12.4%, C[C@H](c1cccc2ccccc12)N(C)Cc1ccccc1 14.5%, NC(=O)C(c1ccccc1)(c1ccccc1)[C@H]1CCCN(CCc2ccc3c(c2)CCO3)C1 13.5%, O=C(Nc1ccccc1C(=O)O)c1cccc(Oc2ccccc2)c1 0.169%, Fc1ccc(-n2cc(Cn3c(-c4cccc(F)c4)nc4ccccc43)nn2)cc1 17.9%, [N-]=[N+]=N[C@H]1C[C@H](n2ccc(=O)[nH]c2=O)O[C@@H]1CO 11.7%, Cn1cc(NC(=O)c2cc(NC(=O)c3ccc(/C=C/c4cnc5ccccc5c4)cc3)cn2C)cc1C(=O)NCCN1CCOCC1 0%, CCC[C@H](NC(=O)[C@@H]1[C@H]2CCC[C@H]2CN1C(=O)[C@@H](NC(=O)[C@@H](NC(=O)c1cnccn1)C1CCCCC1)C(C)(C)C)C(=O)C(=O)NC1CC1 4.34%, C[C@H](Cn1cnc2c(N)ncnc21)OCP(=O)(O)O 13.7%, Cc1ccc(S(=O)(=O)Nc2cccc3cccnc23)cc1 42.5%, COc1ccc(NC(=O)CC2Sc3ncnn3C2=O)cc1 (stereo not drawn) 0%, CC(C)CCN1C(=O)C(C2=NS(=O)(=O)c3cc(NS(C)(=O)=O)ccc3N2)=C(O)[C@@H]2[C@H]3CC[C@H](C3)[C@@H]21 28.5%, CN1CCN(c2ccc3[nH]c(-c4ccc5[nH]c(-c6ccc(O)cc6)nc5c4)nc3c2)CC1 11.7%, CCc1ccccc1OCCN1CCCCCC1 26.2%, c1cc(CN2CCCNCCNCCCNCC2)ccc1CN1CCCNCCNCCCNCC1 6.54%, COc1ccc(C(C)(C)C)cc1NC(=O)C(=O)c1ccc(OCCN2CCOCC2)c2ccccc12 9.3%, NC(=O)c1ccccc1NC(=O)c1ccc(C(=O)Nc2ccccc2C(N)=O)cc1 11.5%, COc1cc(Cc2cnc(N)nc2N)cc(OC)c1OC 0.169%, CN(O)C(=O)c1cc2c(CN3CCC[C@H]3C(N)=O)cn(Cc3ccc(F)cc3)c2cn1 1.58%, CCCCc1ccc(-c2cc(C(=O)O)cc(-c3ccc(Cl)cc3)n2)cc1 37.3%, Cc1[nH]c2ccccc2c1CC(=O)N[C@@H](Cc1ccccc1)C(=O)N(C)c1ccccc1 10.7%, Cc1ncc([N+](=O)[O-])n1CC(O)CN1CCOCC1 (stereo not drawn) 31%, CC[C@@]1(O)C(=O)OCc2c1cc1n(c2=O)Cc2cc3c([N+](=O)[O-])cccc3nc2-1 22.2%, Cc1ccc(NC(=O)c2ccc(CN3CCN(C)CC3)cc2)cc1Nc1nccc(-c2cccnc2)n1 17.6%, O=C(CC1Sc2ncnn2C1=O)Nc1ccc(Br)cc1 (stereo not drawn) 33.4%, Cc1cc(O)c2c(c1)C(=O)c1c(I)c(O)c(I)c(O)c1C2=O 2.05%, O=C1c2cccc3cccc(c23)C(=O)N1CC1CO1 (stereo not drawn) 19.8%
